# Screening data (PubChem BioAssay)
# DT40 TDP1 no CPT: qHTS for Inhibitors of human tyrosyl-DNA phosphodiesterase 1 (TDP1): qHTS in cells in absence of CPT. 15% of 420,000 active. DT40 Tdp1-/- hTDP1 cells, no CPT, ATP luminescence, 48 h. Potency, µM (top dose mostly 46.2 µM), inactives show at the highest dose activity change, negative = growth inhibition, hits mostly inhibitors; further: on the % scale 0 is the no-effect control and ±100 the full control effect; nearly all actives have a fitted effect of over 55% in size
#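 Compound effects on proliferation are scored in DT40 Tdp1-/-;hTDP1 cells in the absence of CPT. ATP levels (CellTiter-Glo luminescence) are recorded after a ≥48 hr, 37 °C incubation.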
# HepG2 tox: HepG2 cytotoxicity, counter-screen for TGF-b inhibitors. HepG2 CAGA-GFP viability, ATP luminescence, 18 h. Potency, µM (series often up to 46.1 µM), for the others: at the highest dose activity change, negative = cytotoxicity, hits mostly cytotoxic. 0.76% of 410,000 active. AID 588856
#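 CellTiter-Glo luminescence gave cytotoxicity after 18 hours at 37 degrees C. The cells were HepG2 CAGA-GFP in 1% FBS DMEM, stimulated with 500 pg/mL TGF-beta after compound addition. %Activity was normalised to no-cell wells (complete cell-killing) and DMSO (no toxicity), and curves were fitted and classified.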
# DT40 TDP1 CPT: DT40-hTDP1 cell growth loss with CPT. chicken DT40 Tdp1-/-;hTDP1 cells + 20 nM CPT, ATP luminescence, 48 h. Potency, µM (doses to about 46.2 µM), for the others: top-dose activity change, negative = growth inhibition, most hits filed as inhibitors. 12% of 420,000 active; further: on the % scale 0 is the no-effect control and ±100 the full control effect; nearly all actives have a fitted effect of over 55% in size
#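 Cell growth measured by CellTiter-Glo luminescence after a minimum 48 h, 37 C compound exposure with 20 nM CPT in Tdp1-knockout DT40 cells stably expressing hTDP1, seeded 400/well; qHTS titration format.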
# S2 tox: viability counter-screen for ATXN expression inhibitors; S2 cells (HEK-293 line with an ATXN2-luciferase reporter) viability, CellTiter-Fluor protease fluorescence, 24 h; Potency, µM (highest dose often 56.7 µM), usual class: cytotoxic; 0.49% of 400,000 active; AID 651635; further: nearly all actives have a fitted effect of over 40% in size
# ATXN2 expr inh: inhibitors of ATXN2 expression. HEK-293 ATXN2-luciferase reporter, luminescence, 24 h. Potency, µM (highest dose often 57 µM), inactives show at the top dose activity change, negative = inhibition, hits mostly inhibitors. 0.72% of 360,000 active; further: on the % scale 0 is the no-effect control and ±100 the full control effect; nearly all actives have a fitted effect of over 55% in size
#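 ATXN2-luciferase reporter cells (luciferase flanked by upstream and downstream ATXN2 gene portions) were treated 24 h at 37 °C with compounds at up to 57 uM. SteadyGlo luminescence gave expression; GF-AFC fluorescence gave viability.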
# TGFb inhibitor: inhibitors of TGF-b signaling; AID 588855; 1.2% of 410,000 active; Potency, µM (titrated, usually from 46.1 µM), without a hit: top-dose activity, negative = inhibition, actives largely listed as inhibitors; HepG2 CAGA-GFP TGF-b/SMAD3 reporter, GFP fluorescence, 18 h; TGF-beta stimulated, 500 pg/mL final; further: on the % scale 0 is the no-effect control and ±100 the full control effect; nearly all actives have a fitted effect of over 65% in size
#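 Per well, imaged GFP fluorescence of HEPG2 CAGA-GFP cells gives the signal; cells get compound, then TGF-beta (500 pg/mL final), 18 h at 37 degrees C; %Activity versus -TGF-beta and +DMSO controls.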
# Active calls of the source: *; i = inactive; ? = inconclusive; . = not tested or not shown; ! = not active in a repeat; [ ] = remark or other dose. Hits are enriched below; roughly 17% of the tested compounds scored in any of these assays. The call rests on the fitted dose curve; in most records, active means well fitted curve in the direction sought with a large enough effect; inconclusive means small, poorly fitted or top-dose-only effect, or another doubt; inactive means no such curve, though single readings can be large; an effect the other way counts as inactive or inconclusive. Potency means the concentration at half of the fitted maximal effect.
SMILES,DT40 TDP1 no CPT,HepG2 tox,DT40 TDP1 CPT,S2 tox,ATXN2 expr inh,TGFb inhibitor
COc1ccc(S(=O)(=O)Nc2c(C)cccc2C)cc1-n1cnnn1,-9%,-8%,?,i,-3%,15%
Oc1cccc(Nc2nc(N3CCOCC3)nc(N3CCOCC3)n2)c1,8.2µM*,-35%,5.2µM*,?,-14%,14%
Cc1nc(SCC(=O)c2cc(C)n(C3CC3)c2C)c2ccccc2n1,7.3µM*,-47%,8.2µM*,i,.,2%
CC(Nc1cc(N2CCN(C(=O)C(C)(C)C)CC2)ccc1[N+](=O)[O-])c1ccccc1 (stereo not drawn),23µM*,0%,?,?,-31%,?
COc1ccccc1N1CCN(S(=O)(=O)CCNC(=O)CC2CCCCC2)CC1,16µM*,-5%,16µM*,i,-2%,?
C(=C\c1ccccc1)/CN1CCN(C(c2ccccc2)c2ccccc2)CC1,?,-41%,?,i,-3%,-28%
O=C1C=C(c2ccc(O)cc2)C[C@@H](c2ccc(Cl)cc2)C1,?,-7%,?,?,?,-13%
COc1ccc(-c2nn(C)c3sc(C(=O)Nc4cc(OC)c(OC)c(OC)c4)cc23)cc1OC,6.5µM*,-21%,18µM*,.,.,0%
CN(C)S(=O)(=O)c1ccc(C(=O)NCC2CC2(Cl)Cl)cc1 (stereo not drawn),?,-1%,?,i,-7%,10%
Oc1ccc(O)c(-c2cnns2)c1,?,-1%,15µM*,i,9%,9%
O=C(Nc1ncc(Cc2ccc(Cl)cc2Cl)s1)c1ccc([N+](=O)[O-])cc1,18µM*,14%,18µM*,i,-19%,14%
CCN(CC)S(=O)(=O)c1ccc2c(c1)N(CC(=O)N(C)Cc1ccccc1)C(=O)CO2,26µM*,-8%,?,i,-7%,-13%
COc1ccccc1OCc1nc(C#N)c(N2CC(C)CC(C)C2)o1 (stereo not drawn),?,-22%,29µM*,i,-21%,-7%
CC(=O)C(Sc1ncnc2sc3c(c12)CCCC3)C(C)=O,?,-17%,13µM*,i,-10%[11.3 µM],9%
CC(=O)n1cc([C@H]2C=C(C(=O)NCc3ccccc3)O[C@@H](OCCCCO)C2)c2ccccc21,?,-7%,?,?,7%,-21%
COc1ccc(-c2nnc(SCC(=O)N(C)C3CCS(=O)(=O)C3)n2CC(C)C)cc1 (stereo not drawn),-4%,-15%,-17%,i,.,-26%
COC(=O)c1ccccc1NC(=O)CCn1nc(C)c2c(C)n(-c3ccccc3)nc2c1=O,-23%,-33%,-26%,i,-11%,-29%
CCn1c(C(=O)N(C2CC2)C2CC2)cc2c3c(ncn3C)c(Nc3cc(C)n(C)n3)nc21,.,.,.,.,-1%,.
O=C(NC1CCN(Cc2ccccc2)CC1)c1ccccc1Cl,0%,5%,0%,.,.,3%
CC(=O)N1CCC(=NNS(=O)(=O)c2cccc([N+](=O)[O-])c2)CC1,-26%,1%,2%,i,-2%,1%
COc1cc(NC(=O)N2CCC(CN3CCCC3)CC2)cc(OC)c1OC,5%,5%,18%,.,.,21%
CN(C)/C=C(/C(=O)c1ccc(Cl)c(Cl)c1)S(C)(=O)=O,1%,15%,-1%,i,3%,16%
CNc1ccccc1C(=O)OC(C)C(=O)Nc1ccc(Cl)cn1 (stereo not drawn),?,-13%,?,i,8.9µM*,-35%
O=C(NCc1ccccc1)c1cc(C2CCCN(C(=O)C3CCCCC3)C2)on1 (stereo not drawn),?,-5%,23µM*,i,5%,9%
CCC(C)c1ccc(N(C(=O)c2ccco2)C(C(=O)NC2CCCC2)c2cccnc2)cc1 (stereo not drawn),16µM*,-3%,18µM*,?,5%,?
SMILES,DT40 TDP1 no CPT,HepG2 tox,DT40 TDP1 CPT,S2 tox,ATXN2 expr inh,TGFb inhibitor
Cc1ccc(NC(=O)COc2coc(CN3CCc4ccccc43)cc2=O)c(C)c1,15µM*,-1%,?,i,-14%,2%
COCCN(C(=O)CNC(=O)c1ccco1)C(C(=O)NC1CCCCC1)c1cccnc1 (stereo not drawn),-5%,-13%,7%,i,-17%,3%
CCN(CC(=O)Nc1ccccc1C(F)(F)F)C(=O)c1ccc2c(c1)NC(=O)C(C)S2 (stereo not drawn),?,1%,?,i,.,-3%
CC(=O)N1CCN(c2ccc(Nc3ncnc4c3oc3ccccc34)cc2)CC1,10µM*,-23%,15µM*,?,?,8%
CCOC(=O)c1sc(=S)n(-c2ccccc2)c1NC(C)=O,-29%,-72%,-4%,i,-9%,0%
Cc1cc(C)c2nc(N3CCCN(C(=O)c4cnccn4)CC3)c(C#N)cc2c1,16µM*,-34%,23µM*,i,-15%,-5%
COc1ccc(N2C(=O)CS(=O)(=O)C23C(=O)N(Cc2ccc(F)cc2)c2ccc(C)cc23)cc1 (stereo not drawn),15µM*,-54%,?,i,-11%,12%
CC(C)=CCC/C(C)=C/CC/C(C)=C/C(=O)OCC(=O)[C@@]1(O)CC[C@H]2[C@@H]3CCC4=CC(=O)C=C[C@]4(C)[C@H]3[C@@H](O)C[C@@]21C,.,.,.,i,-10%,.
COc1ccccc1CNC(=O)CN1C(=O)CSc2ccc(S(=O)(=O)N(C)C)cc21,-22%,-5%,?,i,3%,-5%
COc1ccc(Nc2ccc3cc(S(=O)(=O)N4CCCC4)ccc3n2)cc1Cl,21µM*,-13%,21µM*,i,-37%,-5%
